Data from PubChem BioAssay (NCATS).
Inconclusive results are not listed. Where a call stands in place of a potency, no number is given. Calls of active or inactive are those of the source. Calls follow the shape of the dose curve; as a rule, active = well fitted curve in the direction sought with a large enough effect; inconclusive = small, poorly fitted or top-dose-only effect, or another doubt; inactive = no such curve, though single readings can be large; an effect the other way counts as inactive or inconclusive.

Tests used:
[1] = qHTS to identify inhibitors of the type 1 interferon - major histocompatibility complex class I in skeletal muscle: primary screen against the NCATS LOPAC collection (AID 1347405);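 also: lytic HiBiT luminescence reporting HLA-B protein level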; also: potency is read from the fitted curve at half-maximal effect
In short: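 After 24 h at 37 C with compounds (7-point, 1:4.3 dilutions, 46 uM top final) plus 4 ng/ml IFN-beta, luminescence from lytic HiBiT detection was measured. HLA-B*08:01 in C25cl48 myoblasts carried an endogenous C-terminal HiBiT tag; medium lacked dexamethasone.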

[2] = qHTS for inhibitors of adenylyl cyclases using a fission yeast platform: a pilot screen against the NCATS LOPAC library (AID 1347410)
In short: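 Inhibition of GNAS-stimulated AC9 activity in S. pombe was inferred from derepression of a PKA-repressed fbp1-GFP reporter, measured as cytometric fluorescence after 18 h at 30C with compounds at up to 57 µM.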

[3] = Validation qHTS assay for inhibitors of Activation Induced Cytidine Deaminase (AID): UDG Counterscreen signal (AID 1347427)
In short: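 Fluorescence at 560 nm excitation, 665 nm emission reports UDG signal after 250 mM NaOH (2x) addition and 30 min. Enzymes (AID 1 uM, UDG 2 U/mL, at 4/3x) preincubated 10 min with compound, then 4 h with 4x 250 nM DJC20/DJC23 substrate at room temperature.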

[4] = qHTS to identify inhibitors of the type 1 interferon - major histocompatibility complex class I in skeletal muscle: primary screen against the NCATS Mechanism Interrogation Plate v5.0 (MIPE) Libary (AID 1347411); also: nearly all actives have a fitted effect of over 65% in size
In short: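 Luminescence from CRISPR HiBit-tagged endogenous HLA-B in human myoblasts reported MHC class I level after 24 h of IFN-beta (4 ng/ml) plus compound. Compounds ran as 11-point 1:3 series, top 46 uM final.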

N#C/C(=C\c1ccc(-c2cc(Cl)ccc2Cl)o1)C(=O)Nc1cccc2ncccc12
Potency [1]: 14.1 µM (active)
outcome [2]: inactive
Potency [3]: inactive

Oc1cc(O)cc(/C=C/c2ccc(O)c(O)c2)c1
Potency [1]: inactive
outcome [2]: inactive
Potency [4]: inactive
Potency [3]: inactive

O=C(Nc1ccncc1)c1cc([N+](=O)[O-])ccc1Cl
Potency [1]: 15.8 µM (active)
outcome [2]: inactive

OC[C@H]1O[C@@H](n2cnc3c(NC4CCCCC4)ncnc32)[C@H](O)[C@@H]1O
Potency [1]: inactive
outcome [2]: inactive
Potency [3]: inactive

CN1CCc2cc(NC(=O)Nc3cccnc3)ccc21
Potency [1]: inactive
outcome [2]: inactive
Potency [3]: inactive

CC1(C)CCC=[N+]1[O-]
Potency [1]: inactive
outcome [2]: inactive
Potency [3]: inactive

NC(CCCP(=O)(O)O)C(=O)O (stereo not given)
Potency [1]: inactive
outcome [2]: inactive
Potency [3]: inactive

O=c1[nH]c2cc([N+](=O)[O-])c([N+](=O)[O-])cc2[nH]c1=O
Potency [1]: inactive
outcome [2]: inactive
Potency [3]: inactive

CNc1ncnc2c1ncn2[C@@H]1O[C@H](CO)[C@@H](O)[C@H]1O
Potency [1]: inactive
outcome [2]: inactive
Potency [3]: inactive

CN1C2CCC1CC(OC(=O)C(O)c1ccccc1)C2 (stereo not given)
Potency [1]: inactive
outcome [2]: inactive
Potency [3]: inactive

O=C(Nc1ccc2c(c1)CCN(Cc1ncn[nH]1)C2)c1ccccc1-c1ccc(C(F)(F)F)cc1
Potency [1]: inactive
outcome [2]: inactive
Potency [4]: inactive

NCCCCCCCCCCN
Potency [1]: inactive
outcome [2]: inactive
Potency [3]: inactive

COc1ccc2c(c1)CCC1C2CC[C@@]2(C)C1CC[C@@H]2NCCCCCCN1C(=O)CCC1=O (stereo not given in full)
Potency [1]: inactive
outcome [2]: inactive
Potency [3]: inactive

Fc1cccc(/C=N/N=C/c2cccc(F)c2)c1
Potency [1]: inactive
outcome [2]: inactive
Potency [3]: inactive

Fc1ccc2[nH]c(CN3CCN(c4ccccn4)CC3)cc2c1
Potency [1]: inactive
outcome [2]: inactive

Nc1ncnc2c1ncn2[C@@H]1O[C@H](COP(=O)(O)CP(=O)(O)OP(=O)(O)O)[C@@H](O)[C@H]1O
Potency [1]: inactive
outcome [2]: inactive
Potency [3]: inactive

C=CC(C)=C[C@@]1(C)SC(=O)C(C)=C1O
Potency [1]: inactive
outcome [2]: inactive
Potency [3]: inactive

CC1CN(S(=O)(=O)c2cccc3cnccc23)CCN1 (stereo not given)
Potency [1]: inactive
outcome [2]: inactive
Potency [3]: inactive

CCN1/C(=C/C(C)=O)Sc2ccc(OC)cc21
Potency [1]: inactive
outcome [2]: inactive
Potency [4]: inactive
Potency [3]: inactive

C[N+](C)(C)CCOP(=O)(O)OP(=O)([O-])OC[C@H]1O[C@@H](n2ccc(N)nc2=O)[C@H](O)[C@@H]1O
Potency [1]: inactive
outcome [2]: inactive
Potency [3]: inactive

Nc1ncnc2c1ncn2[C@@H]1O[C@H](COP(=O)(O)OP(=O)(O)OP(=O)(O)OP(=O)(O)OC[C@@H]2O[C@H](n3cnc4c(N)ncnc43)[C@@H](O)[C@H]2O)[C@@H](O)[C@H]1O
Potency [1]: inactive
outcome [2]: inactive
Potency [3]: inactive

COc1cc(SC)ccc1C(=O)N1CCC(Cc2ccccc2)CC1
Potency [1]: inactive
outcome [2]: inactive
Potency [4]: inactive
Potency [3]: inactive

COc1cc(C(O)CO)ccc1OS(=O)(=O)O (stereo not given)
Potency [1]: inactive
outcome [2]: inactive
Potency [3]: inactive

Brc1c(Br)c(Br)c2n[nH]nc2c1Br
Potency [1]: inactive
outcome [2]: inactive
Potency [3]: inactive

O=C1C(SCCO)=C(SCCO)C(=O)c2ccccc21
Potency [1]: 10 µM (active)
outcome [2]: inactive
Potency [3]: inactive

c1ccc(-c2ccccn2)nc1
Potency [1]: inactive
outcome [2]: inactive
Potency [3]: inactive

O=C(Nc1cccc(C(=O)Nc2ccc(S(=O)(=O)O)c3cc(S(=O)(=O)O)cc(S(=O)(=O)O)c23)c1)Nc1cccc(C(=O)Nc2ccc(S(=O)(=O)O)c3cc(S(=O)(=O)O)cc(S(=O)(=O)O)c23)c1
Potency [1]: inactive
outcome [2]: inactive
Potency [3]: inactive

N[C@@H](CC(=O)O)C(=O)O
Potency [1]: inactive
outcome [2]: inactive
Potency [3]: inactive

N[C@H](CCCP(=O)(O)O)C(=O)O
Potency [1]: inactive
outcome [2]: inactive

CCC(CO)Nc1nc(NCc2ccccc2)c2ncn(C(C)C)c2n1 (stereo not given)
Potency [1]: 15.8 µM (active)
outcome [2]: inactive

CCN(CC)c1ncnc2c1ncn2[C@@H]1O[C@H](COP(=O)(O)OP(=O)(O)C(Br)(Br)P(=O)(O)O)[C@@H](O)[C@H]1O
Potency [1]: inactive
outcome [2]: inactive
Potency [3]: inactive

N#C/C(=C\c1ccc(O)c(O)c1)C(=O)c1ccc(O)c(O)c1
Potency [1]: inactive
outcome [2]: inactive
Potency [3]: inactive

Nc1nc2ccc(Cl)cc2n2c(-c3ccccc3)nnc12
Potency [1]: inactive
outcome [2]: inactive

CN(C)C(N)=NCCC[C@H](N)C(=O)O
Potency [1]: inactive
outcome [2]: inactive
Potency [3]: inactive
